Reference: PubChem BioAssay AID602288 (National Center for Advancing Translational Sciences (NCATS), 2012)
Results filed as inconclusive are left out. Active and inactive are the calls of the source. The call rests on the fitted dose curve; in most records, active means well fitted cell-killing curve with a large enough effect (not every such curve was filed as active); inconclusive means small, poorly fitted or top-dose-only effect, or another doubt; inactive means no such curve, though single readings can be large or run the other way.

Assay: qHTS Assay for Agonists of the Relaxin Receptor RXFP1: Cytotoxicity SAR
Conditions: HEK293-RXFP1 viability, ATPLite luminescence, 72 h; series mostly up to 78.1 µM
Source text: The relaxin hormone is involved in the variety of biological functions in normal tissues and diseases. The role of relaxin is well-established in female reproduction and parturition, mammary gland and endometrial development, maintenance of myometrial quiescence during pregnancy. Relaxin signaling through its G protein-coupled receptor (GPCR) RXFP1 results in ECM remodeling through regulation of collagen deposition, cell invasiveness, proliferation and overall tissue homeostasis. […] Recombinant human relaxin (rhRlx) is currently being tested in clinical trials as a protective agent in congestive heart failure, in treating severe preeclampsia, and as an anti-fibrotic agent in systemic sclerosis. In the primary screen, upon relaxin binding RXFP1 activation leads to the activation of adenylate cyclase (AC) via Gs. cAMP will activate PKA, which phosphorylates many signaling proteins. Thus, detection of cAMP increase is an easy and reliable indication of relaxin receptor activation. To screen for agonists of the relaxin receptor, a HEK293T cell line stably transfected with RXFP1 was used. RXFP1 activation was assayed by changes in cAMP levels as detected with a time-resolved fluorescence energy transfer (TR-FRET) cAMP detection kit. We conducted this followup assay to measure the effect of the lead candidates on cell health by measuring ATP levels (ATPLite). NIH Chemical Genomics Center [NCGC] NIH Molecular Libraries Probe Production Centers Network [MLPCN] MLPCN Grant: R03 MH085705-01A1 Assay Submitter (PI): Alexander Agoulnik
In this assay, the luciferase enzyme catalyzes the conversion of the added substrate D-luciferin to oxyluciferin and light with ATP. Thus, the emitted light is proportional to the ATP concentration. To evaluate the cytotoxic properties of the compounds, HEK293-RXFP1 cells were incubated with compounds for 72 h in growth media (DMEM 10% FBS, 1x Pen/Strep, 0.5 mg/mL G418) in 384-well format. After compound incubation, the levels of ATP in each well were measured with the addition of the ATPLite assay reagent.

| Compound | Potency |
| --- | --- |
| CCOc1ccccc1C(=O)Nc1ccncc1C(=O)Nc1cccc(S(=O)(=O)C(F)(F)F)c1 | 2.36 µM (active) |
| CCOc1ccccc1C(=O)Nc1ccccc1C(=O)Nc1cccc(C(F)(F)F)c1 | inactive |
| COc1ccccc1C(=O)Nc1ccccc1C(=O)Nc1cccc(C(F)(F)F)c1 | inactive |
| O=C(NCc1cccc(C(F)(F)F)c1)c1ccccc1NC(=O)C1CCCCC1 | 11.8 µM (active) |
| O=C(Nc1ccc(C(F)(F)F)cc1)c1ccccc1NC(=O)C1CCCCC1 | 11.8 µM (active) |
| CCOc1ccccc1C(=O)Nc1cnccc1C(=O)Nc1cccc(S(=O)(=O)C(F)(F)F)c1 | 23.6 µM (active) |
| O=C(Nc1cccc(Cl)c1)c1ccccc1NC(=O)C1CCCCC1 | 29.7 µM (active) |
| COCCOc1ccccc1C(=O)Nc1ccccc1C(=O)Nc1cccc(C(F)(F)F)c1 | inactive |
| CCOc1ccccc1C(=O)Nc1ncccc1C(=O)Nc1cccc(S(=O)(=O)C(F)(F)F)c1 | 18.8 µM (active) |
| O=C(Nc1cccc(C(F)(F)F)c1)c1ccccc1NC(=O)C1CCCCC1 | 18.8 µM (active) |
| CCOc1ccccc1C(=O)Nc1sccc1C(=O)Nc1cccc(S(=O)(=O)C(F)(F)F)c1 | 7.47 µM (active) |
| COc1ccccc1-c1ccccc1C(=O)Nc1cccc(C(F)(F)F)c1 | 23.6 µM (active) |
| COc1ccccc1C(=O)Nc1cccc(C(=O)Nc2cccc(C(F)(F)F)c2)c1 | 18.8 µM (active) |
| O=C(Cc1ccccc1)Nc1ccccc1C(=O)Nc1cccc(C(F)(F)F)c1 | 47.1 µM (active) |
| O=C(Nc1cccc(SC(F)(F)F)c1)c1ccccc1NC(=O)C1CCCCC1 | inactive |
| CCOc1ccccc1C(=O)Nc1ccccc1CNc1cccc(S(=O)(=O)C(F)(F)F)c1 | inactive |
| Cc1cccc(NC(=O)c2ccccc2NC(=O)C2CCCCC2)c1 | 23.6 µM (active) |
| CC(C)Oc1ccccc1C(=O)Nc1ccccc1C(=O)Nc1cccc(C(F)(F)F)c1 | inactive |
| CCC(CC)C(=O)Nc1ccccc1C(=O)Nc1cccc(C(F)(F)F)c1 | 9.4 µM (active) |
| COCCNc1ccccc1C(=O)Nc1cccc(C(F)(F)F)c1 | 29.7 µM (active) |

| Compound | Potency |
| --- | --- |
| CCOc1ccccc1S(=O)(=O)Nc1ccccc1C(=O)Nc1cccc(S(=O)(=O)C(F)(F)F)c1 | 5.93 µM (active) |
| CCOc1ccccc1C(=O)NCCC(=O)Nc1cccc(S(=O)(=O)C(F)(F)F)c1 | inactive |
| COc1ccccc1CNc1ccccc1C(=O)Nc1cccc(C(F)(F)F)c1 | 23.6 µM (active) |
| COc1ccccc1C(=O)N(C)c1ccccc1C(=O)N(C)c1cccc(C(F)(F)F)c1 | 59.3 µM (active) |
| O=C(Nc1ccccc1C(=O)Nc1cccc(C(F)(F)F)c1)c1ccccc1Cl | 11.8 µM (active) |
| COc1ccccc1C(=O)Nc1ccccc1C(=O)N(C)c1cccc(C(F)(F)F)c1 | 29.7 µM (active) |
| O=C(Nc1cccc(C(F)(F)F)c1)c1ccccc1NC(=O)C1CCCC1 | inactive |
| O=C(Nc1cccc([N+](=O)[O-])c1)c1ccccc1NC(=O)C1CCCCC1 | inactive |
| CCOc1ccccc1-c1nc2c(C(=O)Nc3cccc(S(=O)(=O)C(F)(F)F)c3)cccc2[nH]1 | inactive |
| O=C(Nc1cccc(C(F)(F)F)c1)c1ccccc1NC(=O)C1CC1 | inactive |
| CC(C)Oc1ccccc1C(=O)Nc1ccccc1C(=O)Nc1cccc(S(=O)(=O)C(F)(F)F)c1 | 9.4 µM (active) |
| O=C(Nc1cccc(-c2ccccc2C(F)(F)F)c1)c1ccccc1NC(=O)C1CCCCC1 | inactive |
| CCCCOc1ccccc1C(=O)Nc1ccccc1C(=O)Nc1cccc(S(=O)(=O)C(F)(F)F)c1 | inactive |
| O=C(Nc1ccccc1C(=O)Nc1cccc(C(F)(F)F)c1)c1cccnc1 | inactive |
| O=C(Nc1cccc(-c2ccccc2)c1)c1ccccc1NC(=O)C1CCCCC1 | 14.9 µM (active) |
| COc1ccc(C(=O)Nc2ccccc2C(=O)Nc2cccc(C(F)(F)F)c2)cc1 | inactive |
| CCCOc1ccccc1C(=O)Nc1ccccc1C(=O)Nc1cccc(S(=O)(=O)C(F)(F)F)c1 | 9.4 µM (active) |
| Cc1ccccc1C(=O)Nc1ccccc1C(=O)Nc1cccc(C(F)(F)F)c1 | inactive |
| O=C(Nc1cccc(Br)c1)c1ccccc1NC(=O)C1CCCCC1 | inactive |
| CSc1cccc(NC(=O)c2ccccc2NC(=O)C2CCCCC2)c1 | inactive |
